Results from PubChem BioAssay (NCI).
About 83,000 compounds went through this panel and 20% of them were active in at least one assay; those are over-represented in the sample as a whole.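 Note: values are percent growth. 100 is the growth of untreated cells, values between 100 and 0 indicate rising inhibition; between -100 and 0 indicates cell death.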 Unmarked numbers belong to inactive results. Activity calls are given as the source filed them. Rule for the calls: active = growth percent below 10; inactive = the rest.

Legend:
Assay in all cases: NCI-60 one-dose screen, 48 h (100 = growth as untreated, 0 = no growth, -100 = all killed)
Settings in all cases: 10 µM unless noted
NCI-H23 lung = tested on: NCI-H23 lung
NCI-H226 lung = tested on: NCI-H226 lung
NCI-H322M lung = tested on: NCI-H322M lung
HOP-62 NSCLC = tested on: HOP-62 NSCLC
NCI-H460 lung = tested on: NCI-H460 lung
HOP-92 NSCLC = tested on: HOP-92 NSCLC
NCI-H522 lung = tested on: NCI-H522 lung
A549/ATCC NSCLC = tested on: A549/ATCC NSCLC
786-0 renal = tested on: 786-0 renal
COLO 205 colon = tested on: COLO 205 colon

SMILES | growth (NCI-H23 lung) | growth (NCI-H226 lung) | growth (NCI-H322M lung) | growth (HOP-62 NSCLC) | growth (NCI-H460 lung) | growth (HOP-92 NSCLC) | growth (NCI-H522 lung) | growth (A549/ATCC NSCLC) | growth (786-0 renal) | growth (COLO 205 colon)
Cc1cccc(C)c1NC(=O)CSC(=S)N1CCCCC1 | 88.7% | 109% | 82.7% | 107% | 106% | 107% | 92% | 101% | 92.6% | 109%
N#Cc1cnc2cc(OC[C@@H](O)CO)c(NC(=O)CC3CSSC3)cc2c1Nc1ccc(OCc2cccc(F)c2)c(Cl)c1 | -72.4% (active) | -65.3% (active) | -84.2% (active) | -57.1% (active) | -66.9% (active) | 9.97% (active) | -72.6% (active) | -61.8% (active) | -31.4% (active) | -70.5% (active)
O=C1c2ccccc2NC(c2cn(-c3ccccc3)nc2-c2cccs2)N1Cc1ccccc1 (stereo not given) | 74% | 96.3% | 85.3% | 86.9% | 94.5% | 74.1% | 72.3% | 82.8% | 73.6% | 93.5%
Cc1cc(N2CCCCC2)nc(N(CCNc2ccnc3cc(Cl)ccc23)Cc2ccco2)n1 | 9.31% (active) | 80.1% | 68.9% | 24.3% | 8.11% (active) | 52% | 19.1% | 36.6% | 23.4% | -13.7% (active)
COC(=O)[C@]12CC[C@@H](C)[C@H](C)[C@@H]1C1=CC(=O)[C@@H]3[C@@]4(C)C[C@@H](O)[C@H](O)[C@@]5(C)COC(=C45)C[C@@]3(C)[C@]1(C)CC2 | 76.9% | 81.6% | 88.4% | 50.8% | 34.6% | 45.6% | 51% | 41.6% | 78.5% | 40.8%
CC(=O)O[C@H]1CC[C@@]2(C)[C@@H](CC[C@@H]3[C@@H]2CC(=O)[C@@]2(C)[C@H]3C[C@@H](C3CCCC3=O)[C@@H]2C(C)=O)C1 (stereo not given in full) | 107% | 112% | 106% | 100% | 111% | 93.1% | 82.5% | 101% | 105% | 116%
Cn1cc(-c2csc(-c3cn(CCCN4CCCCC4)c4ccccc34)n2)c2cccnc21 | 84% | 52.7% | 82.7% | -84% (active) | -58.7% (active) | 57.8% | 95.2% | -14.4% (active) | -87.1% (active) | -80% (active)
COc1ccc(-c2cc(/C=C/C(=O)c3ccc(OC)c(OC)c3)[nH]n2)cc1 | 32.7% | 50.9% | 26.1% | 8.64% (active) | -71.1% (active) | 66.6% | 1.47% (active) | 29.2% | 13% | 24.5%
O=C1/C(=C\C(Cl)=C/c2ccc([N+](=O)[O-])cc2)SC(=S)N1CCc1ccc(O)cc1 | -57.9% (active) | -63.3% (active) | 2.21% (active) | 12.9% | 0.441% (active) | -3.03% (active) | 0.0131% (active) | 3.64% (active) | -46.4% (active) | -43.8% (active)
O=[N+]([O-])c1ccc(/C=N\Nc2ccccc2)cc1 | 93.9% | 87.7% | 83% | 95.2% | 76.7% | 100% | 61% | 57.7% | 87.2% | 105%
COc1cc(-c2cc3ncccc3c3[nH]c(=O)c4cccnc4c23)cc(OC)c1OC | 44.5% | 28.3% | 52.6% | 30.3% | 8.58% (active) | 30.6% | 34.3% | 23.8% | 24.7% | -18.6% (active)
Cc1cc(N2CCOCC2)nc(N(CCCNc2ccnc3cc(Cl)ccc23)Cc2ccco2)n1 | 35.3% | 74.7% | 28.7% | 12.9% | 18.8% | 34% | 40.2% | 18.9% | 42.1% | 3.4% (active)
CCCCCCCC(=O)SCC/C=C/[C@@H]1CC(=O)NCc2cccc(n2)CN(Cc2ccc(Cl)cc2)CC(=O)N[C@@H](C(C)C)C(=O)O1 | 19.5% | 16.1% | 8.85% (active) | 8.04% (active) | 11.9% | -16.5% (active) | 29.6% | 2.92% (active) | 14.4% | -40.4% (active)
